Source: PubChem (several laboratories)
In the library only some 2.3% were active in any assay of this set; here they are far more common.
V-ATPase pHluor: regulators of yeast V-ATPase proton transport | S. cerevisiae, pHLuorin cytosolic pH fluorescence | response, % at 10 µM | hit rate 0.37% among 350,000 | AID 504577; in the data active means response mostly above about 7.3%, no sharp cut-off; inactive means mostly below about 5.4%; further: actives read high
proKLK7 act: activators of human kallikrein-7 zymogen. activation, % at 7 µM. purified proKLK7, EDANS-DABCYL substrate fluorescence; 100% is mature enzyme control, 0% vehicle. hit rate 0.9% among 370,000. AID 652039. P49862;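 active means activation above the mean of all tested compounds plus 3 SD, computed per campaign excluding outliers beyond control limits, cut at about 13% in these data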
ADAM10 inh: ADAM10 inhibition, QFRET primary screen | O14672 | recombinant ADAM10, EDANS/DABCYL FRET peptide cleavage, 3 h | inhibition, % at 7 µM | hit rate 0.62% among 370,000;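 active means inhibition above a per-campaign cutoff equal to the mean of compounds falling between control-based bounds plus 3 SD, cut at about 20% in these data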;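 further: 0% = DMSO wells while the 100% control is not disclosed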
ADAM17 inh: inhibits human ADAM17 | P78536 | recombinant ADAM17, EDANS/DABCYL FRET peptide cleavage | inhibition, % at 6.95 µM | hit rate 0.83% among 370,000;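 active means inhibition above the mean of compounds lying between control limits plus 3 SD, set per campaign, cut at about 8.5% in these data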;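 further: 0% = DMSO-only wells as the low control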
Target sequence (P78536 215-824 limits assumed): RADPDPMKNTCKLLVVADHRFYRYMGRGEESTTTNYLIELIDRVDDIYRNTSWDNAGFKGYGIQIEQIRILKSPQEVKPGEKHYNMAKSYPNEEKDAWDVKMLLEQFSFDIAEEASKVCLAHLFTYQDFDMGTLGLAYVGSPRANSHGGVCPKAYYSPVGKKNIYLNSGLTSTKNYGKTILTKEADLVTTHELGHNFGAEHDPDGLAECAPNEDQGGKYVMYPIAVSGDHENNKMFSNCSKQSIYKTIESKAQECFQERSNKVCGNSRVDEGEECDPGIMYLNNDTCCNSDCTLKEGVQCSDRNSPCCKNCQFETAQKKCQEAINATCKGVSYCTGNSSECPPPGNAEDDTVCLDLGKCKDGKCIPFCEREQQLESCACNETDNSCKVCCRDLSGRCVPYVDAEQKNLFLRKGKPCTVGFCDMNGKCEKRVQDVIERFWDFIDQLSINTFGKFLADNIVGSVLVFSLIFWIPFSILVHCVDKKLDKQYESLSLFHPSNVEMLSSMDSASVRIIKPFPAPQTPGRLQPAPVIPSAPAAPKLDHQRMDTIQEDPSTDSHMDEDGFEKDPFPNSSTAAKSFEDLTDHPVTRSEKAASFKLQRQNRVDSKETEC
ADAM10 confirm: human ADAM10 inhibition, confirmation | hit rate 1% among 2,100 | ADAM10 QFRET peptide cleavage, EDANS fluorescence | inhibition, % at 6.95 µM | shares compounds with ADAM10 inh;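 active means inhibition above about 20% chosen separately for each screening run, limit read from the data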;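 further: 0% = DMSO wells and 100% = marimastat wells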
ADAM17 ctr: inhibits human ADAM17 in ADAM10 exosite counter-screen; inhibition, % at 6.95 µM; ADAM17 QFRET peptide cleavage, EDANS fluorescence; shares compounds with ADAM10 inh; hit rate 0.5% among 2,100;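 active means mean triplicate inhibition above the solvent-only control wells' mean plus 3 SD, cut at about 12% in these data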;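 further: 0% = DMSO wells and 100% = marimastat wells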
Starred values were filed as active, the others as inactive.

How did CC(c1ccccc1)C1CC(=O)N(CC(=O)O)C1=O (stereo not given) do in these assays?
V-ATPase pHluor: -3.0; proKLK7 act: -0.1; ADAM10 inh: -3.6; ADAM17 inh: -2.3

What do the screens show for `CC1CCCN(S(=O)(=O)c2ccc(NC(=O)CN3C(=O)NC(C)(c4ccccc4)C3=O)cc2)C1` (stereo not given)?
V-ATPase pHluor: -1.0; proKLK7 act: 0.2; ADAM10 inh: 20.2*; ADAM17 inh: 5.0; ADAM10 confirm: 3.6; ADAM17 ctr: 0.5

Results for CCOc1cc(/C=N/NC(=O)COc2ccc(C)cc2)ccc1OC(=O)c1cccs1 ?
V-ATPase pHluor: 1.5; proKLK7 act: 0.1; ADAM10 inh: 21.1*; ADAM17 inh: 4.0; ADAM10 confirm: 10.1; ADAM17 ctr: 2.5

Results for CC(C)(C)c1ccc(S(=O)(=O)N2CCC(C(=O)NCC3COCCO3)CC2)cc1 (stereo not given) ?
proKLK7 act: -0.3; ADAM10 inh: -6.7; ADAM17 inh: -2.9

What do the screens show for `COc1ccccc1OC(C)C(=O)Nc1nc(-c2ccc(S(=O)(=O)N3CCOCC3)cc2)cs1` (stereo not given)?
V-ATPase pHluor: -1.6; proKLK7 act: 0.3; ADAM10 inh: 21.1*; ADAM17 inh: 6.5; ADAM10 confirm: 8.8; ADAM17 ctr: 3.3

Results for CN(C(=O)[C@@H](C1CC1)[C@@H](O)c1ccc2ccccc2c1)c1ccccc1 ?
proKLK7 act: -0.2; ADAM10 inh: 87.2*; ADAM17 inh: 5.3; ADAM10 confirm: -0.3; ADAM17 ctr: 0.0

How did O=C(NCc1nc2ccccc2[nH]1)C1=C[C@H](c2ccccc2)C[C@H](OCc2ccc(CO)cc2)O1 do in these assays?
V-ATPase pHluor: 2.0; proKLK7 act: 0.3; ADAM10 inh: -0.9; ADAM17 inh: 0.5

What do the screens show for `O=C(Oc1ccc(Cl)c2cccnc12)C12CC3CC(CC(C3)C1)C2`?
V-ATPase pHluor: 2.0; proKLK7 act: -0.2; ADAM10 inh: 1.2; ADAM17 inh: 3.4

Results for O=C(Cc1cccc2ccccc12)Nc1cc(Cl)ccc1C(=O)O ?
V-ATPase pHluor: -2.9; proKLK7 act: 0.3; ADAM10 inh: 22.9*; ADAM17 inh: 4.3; ADAM10 confirm: 1.4; ADAM17 ctr: 0.5

Results for O=S(=O)(NCc1ccc(Cl)c(Cl)c1)c1cc(Cl)ccc1N1CC[C@@H](O)C1 ?
proKLK7 act: -0.6; ADAM10 inh: 20.6*; ADAM17 inh: 8.0; ADAM10 confirm: 6.9; ADAM17 ctr: 2.5

What do the screens show for `C[C@@H]1CN(c2ccc(N3CCN(C(=O)OC(C)(C)C)C[C@@H]3C)cc2C#N)C[C@H](C)O1`?
proKLK7 act: -0.2; ADAM10 inh: -84.7; ADAM17 inh: -8.5

What do the screens show for `CCCCNC(=O)NC1CCN(CC(=O)Nc2ccc3c(c2)OCCO3)CC1`?
proKLK7 act: -0.2; ADAM10 inh: -15.7; ADAM17 inh: -1.1

What do the screens show for `CC1(C(=O)NCc2cccc3ccccc23)CCN1Cc1ccccc1OC(F)F` (stereo not given)?
proKLK7 act: 0.4; ADAM10 inh: 20.9*; ADAM17 inh: 5.7; ADAM10 confirm: 3.0; ADAM17 ctr: 0.9

What do the screens show for `O=C(/C=C/c1ccco1)NC(=S)Nc1ccccc1`?
V-ATPase pHluor: -3.1; proKLK7 act: 0.0; ADAM10 inh: 22.9*; ADAM17 inh: 4.6; ADAM10 confirm: 3.2; ADAM17 ctr: 1.4

What do the screens show for `O=C(CNc1ccc(C(F)(F)F)cc1)Nc1cccc(S(=O)(=O)N2CCCC2)c1`?
V-ATPase pHluor: 2.3; proKLK7 act: 0.4; ADAM10 inh: 9.8; ADAM17 inh: 3.1

Results for O=C(N1CCC(Cc2ccccc2)CC1)n1ncc(C(O)(c2ccccc2)c2ccccc2)n1 ?
ADAM10 inh: 9.7; ADAM17 inh: 3.6

What do the screens show for `O=C(COC(=O)CCc1nc2ccccc2s1)Nc1ccc(Cl)cn1`?
V-ATPase pHluor: -5.0; proKLK7 act: -0.5; ADAM10 inh: 23.8*; ADAM17 inh: -2.4; ADAM10 confirm: 1.3; ADAM17 ctr: 0.2

What do the screens show for `O=C(O)c1cccc(NC(=O)C23CC4CC(C2)CC(n2cnc(Cl)n2)(C4)C3)c1`?
V-ATPase pHluor: -3.2; proKLK7 act: 0.8; ADAM10 inh: 10.4; ADAM17 inh: -4.8

How did O=C(NCCn1cc(SCc2ccccc2)c2ccccc21)c1c(F)cccc1F do in these assays?
V-ATPase pHluor: -0.6; proKLK7 act: 0.5; ADAM10 inh: 23.9*; ADAM17 inh: 6.8; ADAM10 confirm: 5.3; ADAM17 ctr: 2.6

Results for Cc1ccc(C2(c3ccccc3)NC(=O)N(CC(=O)NCc3ccccc3)C2=O)cc1C (stereo not given) ?
V-ATPase pHluor: -0.1; proKLK7 act: -0.4; ADAM10 inh: 22.9*; ADAM17 inh: 8.2; ADAM10 confirm: 3.0; ADAM17 ctr: 0.7

Results for O=C(Nc1ccc2[nH]ccc2c1)c1cc(-c2ccc(Cl)cc2)nc2ccccc12 ?
proKLK7 act: -4.1; ADAM10 inh: 4.8; ADAM17 inh: 6.3

What do the screens show for `CC(C)c1ccc(OCC(=O)NCc2ccccc2)cc1`?
V-ATPase pHluor: -1.9; proKLK7 act: -0.2; ADAM10 inh: 78.0*; ADAM17 inh: -0.1; ADAM10 confirm: 0.0; ADAM17 ctr: -0.2

What do the screens show for `CC1(C)CC2CC(C)(CN2C(=O)c2cc(-c3ccc(O)cc3)on2)C1` (stereo not given)?
V-ATPase pHluor: -5.9; proKLK7 act: -0.2; ADAM10 inh: 22.5*; ADAM17 inh: 6.8; ADAM10 confirm: 3.6; ADAM17 ctr: 0.4

How did Cc1ccc(C(c2cc(Br)ccc2O)N2CCSCC2)cc1 (stereo not given) do in these assays?
V-ATPase pHluor: -4.0; proKLK7 act: 0.7; ADAM10 inh: 24.9*; ADAM17 inh: 6.4; ADAM10 confirm: 1.4; ADAM17 ctr: 0.2

What do the screens show for `CCn1c(SCC(=O)Nc2nc3ccccc3s2)nnc1-c1ccc(OC)cc1`?
V-ATPase pHluor: 4.2; proKLK7 act: -0.3; ADAM10 inh: 19.9*; ADAM17 inh: 0.7; ADAM10 confirm: -0.4; ADAM17 ctr: 0.9

Results for O=C1N(CC[C@@H](O)c2ccccc2)CCC12CCC(c1ccccc1)CC2 (stereo not given in full) ?
ADAM10 inh: 5.0; ADAM17 inh: 1.5

What do the screens show for `COC(=O)c1cc(NC(=O)CN(c2ccc(OC)cc2)S(=O)(=O)c2ccc(F)cc2)ccc1Cl`?
V-ATPase pHluor: 0.8; proKLK7 act: -0.2; ADAM10 inh: 22.0*; ADAM17 inh: 8.6; ADAM10 confirm: 9.6; ADAM17 ctr: 2.3

What do the screens show for `COc1ccc(S(=O)(=O)NN(C)C)cc1N(C)S(=O)(=O)c1ccc(Cl)cc1`?
V-ATPase pHluor: 2.3; proKLK7 act: 0.0; ADAM10 inh: -1.1; ADAM17 inh: 1.3

Results for Cc1cccc(C2=CC(=O)CC(C)(C)C2=O)c1 ?
proKLK7 act: -0.3; ADAM10 inh: 2.3; ADAM17 inh: -0.5

How did COc1ccccc1-c1csc(-n2ncc(C#N)c2N)n1 do in these assays?
V-ATPase pHluor: -0.8; proKLK7 act: -0.6; ADAM10 inh: 3.8; ADAM17 inh: 3.0
